What follows are compounds tested against Glucose transporter (Leishmania mexicana) (UniProt O61059) (assay: ST_JUDE_LEISH: Cytotoxicity at 2uM final concentration against transgenic Leishmania Mexicana promastigotes LmGT2 that are glucose transport deficient and complemented with the L. Mexicana glucose transporter 2. Activity is measured by DNA content using SYBR green in vitro).
Type: functional

| SMILES | inhibition |
| --- | --- |
| O=C(Nc1cccc(F)c1)c1ccc(C(=O)NC2CCN(CC3CCCCC3)C2)cc1 (stereo not given) | 8.76% |
| Cc1ccccc1C1CCN(C2CCC(NC(=O)/C=C/c3cccc(C(F)(F)F)c3)CC2)CC1 (stereo not given) | 2.39% |
| COc1cc(CCNCC(O)c2ccc([N+](=O)[O-])c(OCc3ccccc3)c2)cc(OC)c1OC (stereo not given) | 0.48% |
| CCC(C)NC(=O)CN1CN(c2ccccc2)C2(CCN(C(=O)c3ccc(C(C)(C)C)cc3)CC2)C1=O (stereo not given) | 1.7% |
| Cc1ccccc1C1CCN(C2CCC(NC(=O)/C=C/c3cc(F)ccc3F)CC2)CC1 (stereo not given) | 3.64% |
| C=CCn1c(Sc2ccc(C#N)c([N+](=O)[O-])c2)nnc1-c1cccc(Cl)c1 | -1.95% |
| Cc1nc(-c2nc(N3CCC(O)CC3)ncc2-c2ccsc2)sc1C | 0.38% |
| NC1CCN(Cc2cccc(-c3ccc(-c4nc5ccccc5[nH]4)s3)c2)C1 (stereo not given) | 4.58% |
| CC(CCON1C(N)=NC(N)=NC1(C)C)c1ccc(Cl)cc1 (stereo not given) | 21% |
| COc1ccc(-c2cncc3ccc(C(=O)NCCCn4ccnc4)nc23)cc1 | 7.3% |
| O=C1CSc2ccc(CNC3CCN(CCc4c(Cl)cnc5ccc(F)cc45)CC3)nc2N1 | 2.97% |
| Cc1sc2nc(CSc3ccccc3)nc(N3CCN(CC(=O)N4CCCC4)CC3)c2c1C | 1.41% |
| CCCC(C)Nc1nc(C)cc(N[C@@H](CC(C)C)C(=O)NCCOc2ccccc2)n1 (stereo not given in full) | 16.7% |
| CCOc1ccccc1C(=O)N1CCc2cc3nccc(N4CCN5CCC[C@H]5C4)c3cc21 | -0.44% |
| O=C(/C=C/c1ccc(Cl)c(Cl)c1)NCCCCCN1CCC(NC(=O)Nc2ccc([N+](=O)[O-])cc2)CC1 | -0.43% |

From ChEMBL document CHEMBL3433997, “St. Jude Leishmania screening dataset” (2016)
